Assay outcomes from PubChem.
HTT ATP protect: protects HTT-Q103 PC12 cells, measured by ATP; PC12 HTT-Q103 induced, cytoprotection, ATP luminescence, 40 h; Potency, µM (top dose mostly 56.4 µM), for the others: cytoprotection (ATP increase), usual class: activators; 230,000 tested, 0.14% active; AID 1471; active = well fitted curve in the direction sought with a large enough effect; inconclusive = small, poorly fitted or top-dose-only effect, or another doubt; inactive = no such curve, though single readings can be large; an effect the other way counts as inactive or inconclusive; note: potency is the fitted concentration of half-maximal effect; % of control where 0% means no effect; nearly all actives have a fitted effect of over 45% in size
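ATP quantification (ATPlite) reports survival of PC12 cells in which tebufenozide, 100 nM final, switches on Htt exon 1 with 103 glutamines linked to GFP; compounds are titrated.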
RGS12 GoLoco inh: inhibitors of human Gai1-RGS12 GoLoco interaction (red fluorophore); P63096; Gai1:RGS12 GoLoco peptide FP, rhodamine, 10 min; Potency, µM (doses to about 61.6 µM), inactives show top-dose activity, negative = inhibition, hits mostly inhibitors; 230,000 tested, 0.44% active; active = well fitted inhibition curve with a large enough effect, not every such curve was filed as active; inactive = no such curve, though single readings can be large or run the other way; note: potency is the fitted concentration of half-maximal effect; % is set by controls: 0 for no effect and ±100 for the full control effect; nearly all actives have a fitted effect of over 30% in size
Target sequence (P63096 whole entry, looked up): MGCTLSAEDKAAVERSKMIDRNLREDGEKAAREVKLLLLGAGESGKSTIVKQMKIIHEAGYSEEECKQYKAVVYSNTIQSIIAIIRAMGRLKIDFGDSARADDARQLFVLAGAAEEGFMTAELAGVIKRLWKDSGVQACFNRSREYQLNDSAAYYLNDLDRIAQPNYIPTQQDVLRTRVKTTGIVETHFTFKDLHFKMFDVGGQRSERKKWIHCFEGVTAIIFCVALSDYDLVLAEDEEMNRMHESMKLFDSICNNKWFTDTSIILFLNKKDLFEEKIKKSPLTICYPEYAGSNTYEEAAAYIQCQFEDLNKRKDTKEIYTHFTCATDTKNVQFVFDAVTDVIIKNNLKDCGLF
ALDH1A1 inh: blocks purified human ALDH1A1 activity | P00352 | Purified ALDH1A1, NADH fluorescence, propionaldehyde substrate | Potency, µM (series often up to 75.3 µM), inactives show at the highest dose activity, negative = inhibition, usual class: inhibitors | 220,000 tested, 7.3% active;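 note: potency is the fitted concentration of half-maximal effect; plate controls were no enzyme wells and a reference inhibitor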
HTT aggregate: mutant huntingtin aggregation inhibition. PC12 HttQ103-GFP aggregates, Acumen cytometry, 40 h. Potency, µM (series often up to 46.1 µM), inactives show top-dose activity change, negative = inhibition, usual class: inhibitors. 220,000 tested, 1.1% active; active = well fitted curve in the direction sought with a large enough effect; inconclusive = small, poorly fitted or top-dose-only effect, or another doubt; inactive = no such curve, though single readings can be large; an effect the other way counts as inactive or inconclusive; note: potency is the fitted concentration of half-maximal effect; % is set by controls: 0 for no effect and ±100 for the full control effect; nearly all actives have a fitted effect of over 60% in size
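Read-out: GFP aggregate count by laser scanning cytometer (488 nm excitation, 500-530 nm emission, 1–25 µm objects >6 SD above background). Cells: PC12, inducible HTTex1-Q103-GFP, 100 nM tebufenozide; compounds titrated.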
HPGD inh: blocks human HPGD enzyme activity | purified HPGD, NADH fluorescence kinetic, PGE2 substrate | P15428 | 150,000 tested, 4.3% active | Potency, µM, inactives show top-dose activity change, negative = inhibition, most hits filed as inhibitors; note: potency is the fitted concentration of half-maximal effect; % is set by controls: 0 for no effect and ±100 for the full control effect
Target sequence (P15428 whole entry, looked up): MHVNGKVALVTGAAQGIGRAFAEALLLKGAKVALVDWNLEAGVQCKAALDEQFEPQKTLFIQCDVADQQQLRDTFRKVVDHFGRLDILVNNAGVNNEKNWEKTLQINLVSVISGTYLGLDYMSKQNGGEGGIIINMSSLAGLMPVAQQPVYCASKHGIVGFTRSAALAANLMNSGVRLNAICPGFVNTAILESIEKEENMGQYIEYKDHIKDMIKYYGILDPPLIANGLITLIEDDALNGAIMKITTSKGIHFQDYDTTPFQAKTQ
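20 nM HPGD preincubated 15 min at room temperature with compound in 50 mM Tris-HCl pH 8, 0.01% Tween 20. Started with 1 mM NAD+ and 30 uM prostaglandin E2; NADH fluorescence (360/450 nm) read 5 times over 30-s intervals, last minus first.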
PNC assembly inh: perinucleolar compartment assembly inhibition; 140,000 tested, 3.1% active; PC3M PTB-GFP, PNC prevalence imaging, 16 h; stronger effect = lower value; AID 2417; activity change (PNC), negative = inhibition, % at 10 µM;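 active = readout at or below -70, meaning at least 70% loss of cells showing the perinucleolar compartment, a nuclear body marking cancer cells; inconclusive = readout between -30 and a set limit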;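 note: plate controls were DMSO wells for no effect and camptothecin positive control wells for full effect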
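Read-out is percentage of cells bearing a perinucleolar compartment, from automated 20x imaging of fixed, Hoechst-stained PC3M PTB-GFP cells. Cells were seeded 4 h, then exposed 16 h to compound (23 nl of library stock) in duplicate plates.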
Starred values were filed as active, the others as inactive; [ ] = dose if it differs, or a comment. The list is not random: actives were taken first. Their share in the collection is about 11%. Unless noted, calls come from the whole dose curve; as a rule, active = well fitted inhibition curve with a large enough effect (not every such curve was filed as active); inconclusive = small, poorly fitted or top-dose-only effect, or another doubt; inactive = no such curve, though single readings can be large or run the other way.

`Cc1cc(NC(=O)CSc2nnnn2Cc2ccccc2)no1` gave HTT ATP protect 6%[10 µM], RGS12 GoLoco inh 12%, ALDH1A1 inh 32µM*, HTT aggregate 3%, HPGD inh 2% and PNC assembly inh -14.
CCN(CC)Cc1c(O)ccc2c(=O)c(Oc3ccccc3OC)coc12 was read as HTT ATP protect 14%, RGS12 GoLoco inh 6%, ALDH1A1 inh inconclusive, HTT aggregate 11%, HPGD inh inconclusive and PNC assembly inh -80*.
Screening Oc1ccc(CNc2ccccc2)c2cccnc12 returned HTT ATP protect -16%[10 µM], RGS12 GoLoco inh 2%, ALDH1A1 inh 10µM*, HTT aggregate inconclusive, HPGD inh -3% and PNC assembly inh -30.
For CCCCOc1ccc(C(=O)O)cc1 the results were HTT ATP protect -7%, RGS12 GoLoco inh 8%, ALDH1A1 inh 5%, HTT aggregate 3%, HPGD inh -17% and PNC assembly inh 38.
For COc1ccccc1C(=O)O/N=C(/c1ccncc1)c1ccc([N+](=O)[O-])cc1 the results were HTT ATP protect -6%, RGS12 GoLoco inh -2%, ALDH1A1 inh 20µM* and HTT aggregate 0%.
C/C(CC1CC(C)OC1=O)=N\NC(N)=S (stereo not given) was read as HTT ATP protect -6%[10 µM], RGS12 GoLoco inh -13%, ALDH1A1 inh 11%, HTT aggregate 17%, HPGD inh -8% and PNC assembly inh -27.
Screening O=C(NCc1ccncc1)c1cc(C(=O)C2CC2)c[nH]1 returned HTT ATP protect 4%[10 µM], RGS12 GoLoco inh -2%, ALDH1A1 inh -6% and HTT aggregate 7%.
Screening COc1ccc(CCSc2nnc(C3CCCCC3)n2N)cc1 returned HTT ATP protect 5%, RGS12 GoLoco inh 6%, ALDH1A1 inh -8%, HTT aggregate -15%, HPGD inh 20µM* and PNC assembly inh 22.
`CCCCCC(=O)O[C@H](CC(=O)O)C[N+](C)(C)C` gave HTT ATP protect -4%, RGS12 GoLoco inh 3%, ALDH1A1 inh 6% and HPGD inh -8%.
O=C1c2ccc(O)c(O)c2C(=O)c2c(O)ccc(O)c21 was read as HTT ATP protect -231%, RGS12 GoLoco inh -25%, ALDH1A1 inh inconclusive and HPGD inh 11µM*.
CCc1nnc(NC(=O)C2CCCCC2)s1 was read as HTT ATP protect 8%, RGS12 GoLoco inh 5%, ALDH1A1 inh 25µM*, HTT aggregate -4%, HPGD inh inconclusive and PNC assembly inh 9.
`CCn1nnnc1-c1ccc(OC)c(S(=O)(=O)Nc2ccc(C(=O)OC)cc2)c1` gave HTT ATP protect -3%[0.074 µM], RGS12 GoLoco inh 6%, ALDH1A1 inh 7.1µM*, HTT aggregate 3%, HPGD inh -8% and PNC assembly inh inconclusive.
Screening Cc1ccc(C(=O)Nc2cccc(-c3cnc4ccccc4n3)c2)cc1 returned HTT ATP protect -22%, RGS12 GoLoco inh 5%, ALDH1A1 inh 12%, HTT aggregate -31%, HPGD inh -6% and PNC assembly inh 50.
`O=C(NCc1ccco1)c1ccc2c(c1)C(=O)N(C1CCCCC1)C2=O` gave HTT ATP protect 1%, RGS12 GoLoco inh 1%, ALDH1A1 inh inconclusive, HTT aggregate 0%, HPGD inh -4% and PNC assembly inh 21.
COCCn1c(CCc2ccccc2)n[nH]c1=S was read as HTT ATP protect -5%[10 µM], RGS12 GoLoco inh 7%, ALDH1A1 inh inconclusive and HTT aggregate -8%[9.22 µM].
Screening CCCCOc1ccc(C(CC(=O)NC)C(=O)O)cc1 (stereo not given) returned HTT ATP protect -6%, RGS12 GoLoco inh 2%, ALDH1A1 inh 11%, HTT aggregate -3%[1.84 µM], HPGD inh -2% and PNC assembly inh 12.
Screening CC(C)N(C(=O)CSc1nnc(CNc2ccc(F)cc2)o1)C(C)C returned HTT ATP protect -5%[10 µM], RGS12 GoLoco inh -10%, ALDH1A1 inh 1%, HTT aggregate 15%, HPGD inh -11% and PNC assembly inh -100*.
For CN1CCN(c2nc(NCc3ccco3)nc(N)c2[N+](=O)[O-])CC1 the results were HTT ATP protect 4%[10 µM], RGS12 GoLoco inh 9% and HTT aggregate 2%[9.22 µM].
Screening CNS(=O)(=O)c1ccc(N=Cc2c(C)[nH]n(-c3ccc(C)cc3C)c2=O)cc1 returned HTT ATP protect -12%[10 µM], RGS12 GoLoco inh 2%, ALDH1A1 inh 4% and HTT aggregate 28%.
Cc1ccc(Sc2c(O)c3ccccc3n(C)c2=O)cc1 was read as RGS12 GoLoco inh -3%, ALDH1A1 inh -6%, HTT aggregate 0%, HPGD inh -9% and PNC assembly inh 30.
Screening CC1CCN(CC[C@@H]2CCCN2S(=O)(=O)c2cccc(O)c2)CC1 returned HTT ATP protect 13%[1.9 µM].
For COC(=O)/C=c1/s/c(=C(/C#N)C(=O)N2CCCCC2)n(-c2ccccc2)c1=O the results were HTT ATP protect -4%[10 µM], RGS12 GoLoco inh 40%, ALDH1A1 inh -11%, HTT aggregate -16%, HPGD inh -13% and PNC assembly inh inconclusive.
COc1cc(OC)cc(C(=O)Nc2c(F)cccc2F)c1 was read as HTT ATP protect -13%[10 µM], RGS12 GoLoco inh -2%, ALDH1A1 inh inconclusive, HTT aggregate 4%, HPGD inh -9% and PNC assembly inh -119*.
O=[N+]([O-])c1cc(-c2nnc(Nc3ccccc3)c3ccccc23)ccc1N1CCOCC1 was read as HTT ATP protect 0%[1.9 µM], RGS12 GoLoco inh 0%, ALDH1A1 inh inconclusive, HTT aggregate 26%, HPGD inh 14µM* and PNC assembly inh -28.
`C=CCOC(=O)C1=C(C)OC(N)=C(C#N)C1c1ccoc1` (stereo not given) gave HTT ATP protect 18%[10 µM], RGS12 GoLoco inh -1%, ALDH1A1 inh -10%, HTT aggregate -12%, HPGD inh -15% and PNC assembly inh inconclusive.
Screening Cc1cc([N+](=O)[O-])nn1CCCC(=O)Nc1cccc(Cl)c1Cl returned HTT ATP protect -5%, RGS12 GoLoco inh 6%, ALDH1A1 inh 1% and HTT aggregate -18%.
For COc1ccc(NC(=O)CN2CCN(CC(=O)Nc3ccccc3F)CC2)cc1OC the results were HTT ATP protect 0%[10 µM], RGS12 GoLoco inh -2%, ALDH1A1 inh 22µM*, HTT aggregate 17%, HPGD inh -9% and PNC assembly inh -6.
Screening CCOC(=O)C1CCCN(c2nnnn2-c2ccccc2)C1 (stereo not given) returned HTT ATP protect 0%[10 µM], RGS12 GoLoco inh -10%, ALDH1A1 inh 7.1µM*, HTT aggregate -8%, HPGD inh -12% and PNC assembly inh -26.
COc1ccc(S(=O)(=O)Nc2ccccc2C)cc1C(=O)N1CCOCC1 was read as HTT ATP protect -16%[10 µM], RGS12 GoLoco inh -8%, ALDH1A1 inh 10µM* and HTT aggregate 8%[9.22 µM].
